{"source": "PubChem BioAssay (NCI)", "note": "About 83,000 compounds went through this panel and 20% of them were active in at least one assay; those are over-represented in the sample as a whole.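 Interpretation: 100, growth as untreated; towards 0, rising growth inhibition; 0, no net growth; 0 to -100, cell death. Compounds scoring below 10 were considered active.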 Active and inactive are the calls of the source.", "data": [{"test_system": "MDA-MB-468 breast", "assay": "NCI-60 one-dose screen, 48 h (100 = growth as untreated, 0 = no growth, -100 = all killed)", "settings": "10 µM unless noted", "values": [{"smiles": "C[C@H]1[C@H]2C3=CC[C@@H]4[C@@]5(C)C/C(=C/c6ccncc6)C(=O)C(C)(C)[C@@H]5CC[C@@]4(C)[C@]3(C)CC[C@@]2(C(=O)N2CCN(C)CC2)CC[C@@H]1C", "growth": "41.1% (inactive)"}, {"smiles": "COc1ccc(C(c2cc(OC)c(OC)c(OC)c2)n2ccnc2)cc1O", "note": "(configuration not stated)", "growth": "15.6% (inactive)"}, {"smiles": "N=C(N)c1ccc(-c2ccc(-c3ccccc3)o2)o1", "growth": "14.3% (inactive)"}, {"smiles": "COc1ccc(-c2cc(-c3cc(OC)c(OC)c(OC)c3)c(C#N)c(N3CCOCC3)n2)cc1O", "growth": "76.7% (inactive)"}, {"smiles": "COc1ccc(/C=C/C(=O)/C=C(/C=C/c2ccc(OC)c(OC)c2OC)OB(F)F)c(OC)c1OC", "growth": "39.1% (inactive)"}, {"smiles": "CC1(C)CC[C@]23CC[C@]4(C)[C@H](CC[C@@H]5[C@@]6(C)CC[C@H](N)C(C)(C)[C@@H]6CC[C@]54C)[C@H]2[C@H]1OC3", "growth": "0.703% (active)"}, {"smiles": "COc1cc(Cn2c(-c3ccccc3)cc3c2-c2oncc2CC3)cc(OC)c1", "growth": "-21.4% (active)"}, {"smiles": "NC1=C(Cl)C(=O)c2ccccc2C1=O", "growth": "36.5% (inactive)"}, {"smiles": "CCCOC(=O)C1(O)CCCC1", "growth": "97.1% (inactive)"}, {"smiles": "CC1=CC(=O)CC(C)(C)[C@@]1(O)/C=C/C(C)=C\\C(=O)O", "growth": "-45.1% (active)"}, {"smiles": "COc1cccc(-c2nc3sccn3c2-c2ccnc(NCCNS(=O)(=O)c3ccc(C(F)(F)F)cc3)c2)c1", "growth": "41.7% (inactive)"}, {"smiles": "CCN1CCN(C(=O)[C@]23CCC(C)(C)C[C@H]2C2=CC[C@@H]4[C@@]5(C)CC/C(=N/O)C(C)(C)[C@@H]5CC[C@@]4(C)[C@]2(C)CC3)CC1", "growth": "47% (inactive)"}]}]}
